From PubChem BioAssay (NCI) come the findings set out here.

Among the test systems are HCT-15 colon; HT29 colon; SNB-75 CNS; SNB-19 CNS; U251 CNS; PC-3 prostate; SK-MEL-5 melanoma; UACC-62 melanoma; LOX IMVI melanoma; SK-MEL-28 melanoma; SK-MEL-2 melanoma; EKVX NSCLC; SN12C renal; UO-31 renal; TK-10 renal; ACHN renal; CAKI-1 renal; A498 renal; CCRF-CEM leukemia; MOLT-4 leukemia.
Holding throughout (test): NCI-60 one-dose screen, 48 h (100 = growth as untreated, 0 = no growth, -100 = all killed)
Common to all, as to conditions: 10 µM unless noted

This is part of a sample that, as a whole, favours compounds with a hit. Of some 83,000 tested, about 20% had one in any assay.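 A percent growth of 40 corresponds to 60% growth inhibition; 0 means no net growth; -100 means all cells died. Active threshold: below 10.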 Values without a mark were called inactive. Activity calls are given as the source filed them.

As for `Cn1c2nc3ccccc3c-2cc2ccccc21`, the growth in the assay on HCT-15 colon is 25%; with HT29 colon, 30.2%; in the assay on SNB-75 CNS, 82.3%; in the assay with SNB-19 CNS, 45.5%; in the assay with U251 CNS it was 41.7%; with PC-3 prostate it was 46.2%. Moreover, the growth in the assay on SK-MEL-5 melanoma was 31.2%; in the assay on UACC-62 melanoma, 46.2%; with LOX IMVI melanoma, 18.9%; in the assay with SK-MEL-28 melanoma, 76.1%; in the assay on SK-MEL-2 melanoma, 105%; in the assay on EKVX NSCLC it was 42.5%. The growth is 33.7% in the assay on SN12C renal; 13.9% with UO-31 renal; 103% in the assay with TK-10 renal; 21.2% in the assay on ACHN renal; 18.9% with CAKI-1 renal; 21.3% in the assay on A498 renal. The values for the growth with CCRF-CEM leukemia and in the assay on MOLT-4 leukemia were 50.8% and 21.5%, respectively.
With `O=C(Nc1ccc(N=Cc2c(O)[nH]c3ccccc23)cc1)Nc1ccc(S(=O)(=O)Nc2ncccn2)cc1`, the growth in the assay on HCT-15 colon was 97.4%; in the assay with HT29 colon, 104%; in the assay with SNB-75 CNS, 99%; in the assay on SNB-19 CNS, 101%; with U251 CNS, 103%; in the assay with PC-3 prostate it was 94.1%. For the same compound, the growth is 100% in the assay on SK-MEL-5 melanoma; 103% in the assay on UACC-62 melanoma; 101% in the assay with LOX IMVI melanoma; 120% with SK-MEL-28 melanoma; 111% in the assay with SK-MEL-2 melanoma; 98.1% in the assay on EKVX NSCLC. Further, the growth was 98.8% in the assay on SN12C renal; 81.7% with UO-31 renal; 108% in the assay on TK-10 renal; 104% with ACHN renal; 94.8% in the assay with CAKI-1 renal; 114% in the assay on A498 renal. Further, the growth was 109% in the assay on CCRF-CEM leukemia and 121% in the assay on MOLT-4 leukemia.
In the case of `CCc1cc2c(cc1Cl)nc1c(=O)[nH]c(=O)nc-1n2CCOCC(C)(C)C`, the growth in the assay with HCT-15 colon is 58.3%; in the assay on HT29 colon, 58.5%; in the assay on SNB-75 CNS, 97%; in the assay with SNB-19 CNS, 91%; in the assay on U251 CNS it was 83.4%; in the assay with PC-3 prostate, 68%. For the same compound, the growth was 39.6% in the assay on SK-MEL-5 melanoma; 76.1% with UACC-62 melanoma; 71.9% in the assay with LOX IMVI melanoma; 97.2% in the assay with SK-MEL-28 melanoma; 96.6% in the assay with SK-MEL-2 melanoma; 71.2% in the assay with EKVX NSCLC. Further, the growth was 79.8% in the assay with SN12C renal; 44.3% with UO-31 renal; 160% in the assay on TK-10 renal; 65.7% with ACHN renal; 70.8% in the assay on CAKI-1 renal; 87.6% with A498 renal. The results for the growth in the assay with CCRF-CEM leukemia and in the assay on MOLT-4 leukemia were 89.6% and 69.2%, respectively.
For the compound `O=C1C(SCc2ccccc2)=C(Cl)CN1c1ccccc1`, the growth with HCT-15 colon is 95.8%; in the assay with HT29 colon it was 106%; in the assay on SNB-75 CNS it was 92.2%; in the assay on SNB-19 CNS, 96.2%; with U251 CNS it was 101%; in the assay with PC-3 prostate it was 109%. In addition, the growth in the assay on SK-MEL-5 melanoma is 99.4%; in the assay with UACC-62 melanoma, 93.1%; in the assay with LOX IMVI melanoma it was 42.8%; with SK-MEL-28 melanoma, 98.9%; with SK-MEL-2 melanoma it was 110%; with EKVX NSCLC, 97.9%. For the same compound, the growth in the assay on SN12C renal was 95.7%; in the assay with UO-31 renal, -90.8% (active); with TK-10 renal it was 136%; with ACHN renal, 94.7%; in the assay on CAKI-1 renal, 80.9%; with A498 renal it was 94.3%. Also, the growth in the assay with CCRF-CEM leukemia is 86.1%; with MOLT-4 leukemia, 84.3%.
As for `O=C(CSc1nc2ccccc2c(=O)n1-c1ccccc1)Nc1ccc(S(=O)(=O)Nc2nccs2)cc1`, the growth with HCT-15 colon is 66.5%; with HT29 colon, 69.5%; in the assay with SNB-75 CNS it was 57.4%; in the assay with SNB-19 CNS, 43.7%; in the assay on U251 CNS, 2.78% (active); in the assay with PC-3 prostate, 91%. In addition, the growth with SK-MEL-5 melanoma is 66.5%; in the assay with UACC-62 melanoma it was 71.4%; in the assay on LOX IMVI melanoma, 36.5%; with SK-MEL-28 melanoma it was 76.3%; in the assay with SK-MEL-2 melanoma, 89.9%; in the assay on EKVX NSCLC it was 91.3%. Moreover, the growth is 63.8% in the assay on SN12C renal; 97.2% in the assay on UO-31 renal; 112% with TK-10 renal; 71.9% in the assay with ACHN renal; 59.1% with CAKI-1 renal; 107% in the assay on A498 renal. Further, the growth with CCRF-CEM leukemia was 34.8%; in the assay with MOLT-4 leukemia, 50.2%.
With `CCCNNC(=O)c1ccc(-c2ccc(NC(=O)CCCCCCC(=O)N[C@H](C(=O)N3C[C@H](O)C[C@H]3C(=O)N[C@@H](C)c3ccc(-c4scnc4C)cc3)C(C)(C)C)cc2)cc1`, the growth was 97.5% in the assay on HCT-15 colon; 5.44% (active) in the assay on HT29 colon; 55.1% in the assay with SNB-75 CNS; 28.6% with SNB-19 CNS; 17.1% with U251 CNS; 37.2% in the assay with PC-3 prostate. For the same compound, the growth in the assay on SK-MEL-5 melanoma is -0.921% (active); in the assay on UACC-62 melanoma, -5.46% (active); in the assay on LOX IMVI melanoma, -41.8% (active); with SK-MEL-28 melanoma it was 23.9%; in the assay on SK-MEL-2 melanoma, 7.01% (active); in the assay with EKVX NSCLC, 79.4%. Moreover, the growth in the assay on SN12C renal was 47.8%; in the assay on UO-31 renal, 83.6%; in the assay on TK-10 renal, 2.19% (active); with ACHN renal, 78.2%; in the assay with CAKI-1 renal, 61.8%; in the assay with A498 renal it was -14.4% (active). In addition, the growth was 23.2% in the assay on CCRF-CEM leukemia and 21.1% in the assay on MOLT-4 leukemia.
With `CC[C@]12CC(C(=O)OC)=C3Nc4ccccc4[C@@]34CCN(C14)[C@@H]1c3cc4c(cc3O[C@@H]1[C@H]2O)NC1=C(C(=O)OC)C[C@@]2(CC)C3N(CC[C@@]143)C[C@H]1O[C@H]12` (stereo not given in full), the growth with HCT-15 colon is 3.59% (active); with HT29 colon, 12.2%; with SNB-75 CNS, -4.96% (active); in the assay on SNB-19 CNS it was 14.2%; in the assay with U251 CNS, 19.2%; in the assay with PC-3 prostate, 10.1%. Besides, the growth with SK-MEL-5 melanoma is -75.7% (active); in the assay with UACC-62 melanoma it was 8.9% (active); in the assay on LOX IMVI melanoma it was -64.6% (active); with SK-MEL-28 melanoma it was 20.7%; in the assay on SK-MEL-2 melanoma it was 40.8%; in the assay with EKVX NSCLC, 26.1%. For the same compound, the growth with SN12C renal is 31.1%; in the assay on UO-31 renal it was 7.33% (active); in the assay on TK-10 renal, 6.66% (active); with ACHN renal, 11.1%; in the assay on CAKI-1 renal, 8.4% (active); in the assay with A498 renal it was -46.1% (active). Also, the growth in the assay with CCRF-CEM leukemia was 12.6%; in the assay with MOLT-4 leukemia it was 14%.
For the compound `O=c1[nH][nH]c(-c2ccc(F)cc2)c1-c1nc2ccccc2s1`, the growth was 85% in the assay on HCT-15 colon; 110% in the assay on HT29 colon; 88.4% in the assay with SNB-75 CNS; 80.5% in the assay with SNB-19 CNS; 98.8% in the assay on U251 CNS; 90.3% with PC-3 prostate. For the same compound, the growth with SK-MEL-5 melanoma is 98.8%; with UACC-62 melanoma, 81.8%; with LOX IMVI melanoma, 93.1%; in the assay with SK-MEL-28 melanoma it was 97.7%; in the assay with SK-MEL-2 melanoma it was 100%; in the assay on EKVX NSCLC, 90.1%. The growth was 82% with SN12C renal; 87.3% in the assay on UO-31 renal; 154% in the assay on TK-10 renal; 95.1% in the assay on ACHN renal; 87.1% with CAKI-1 renal; 67.9% with A498 renal. Moreover, the growth in the assay on CCRF-CEM leukemia was 86.6%; in the assay with MOLT-4 leukemia, 95.8%.
